Test results taken from ChEMBL document CHEMBL3988442, “University of Dundee, Small-Polar-MMV Screening Library” (2021).
About 13,000 (27%) of roughly 48,000 compounds showed an effect of 50% or more. This is one part of the list.

Test system: Wolbachia pipientis
Assay: Anti-Wolbachia Cell-Based Screen
Format: functional
Design: scale not given: in the data most compounds retested in dose-response had high values
Conditions: 5 µM

Structure (SMILES) | Percent Effect [%]
O=C(NCC1CC1)C1CN(C(=O)Cc2cccs2)CC12CCOCC2 (centres undefined) | 5.816
CCOC(=O)C1(Cc2ccccc2)CCCN(Cc2nccn2CC)C1 (centres undefined) | 6.244
O=C(CNC(=O)c1c[nH]c2ccccc12)NCCCn1ccnc1 | 13.72
O=C(Nc1ccnc(OC2CCOC2)c1)c1ccccc1Cl (centres undefined) | 70.82
CCC(=O)c1cccc(S(=O)(=O)NC(C)C#N)c1 (centres undefined) | -8.003
CCn1nc(C)c(CNC(=O)NCC(C)(O)c2ccc(C)o2)c1C (centres undefined) | 57.07
Cc1ccc(C(=O)N2CCCC(c3nncn3C)C2)c(C)c1 (centres undefined) | 142.4
Cc1ccc(-c2ccnc(NC(C)c3n[nH]c(=O)[nH]3)n2)c(C)n1 (centres undefined) | 6.558
COC(=O)c1cccn1C1CCN(Cc2cccnc2)CC1 | 126.9
Cc1nccc(CNC(=O)NCCOc2ccc(F)c(F)c2)n1 | -14.18
Cc1cc(C)n(C2CN(CC(O)c3ccc(F)cc3)C2)n1 (centres undefined) | -3.479
Cc1cc(CN(CCCO)c2ccccc2)on1 | -3.081
CN(Cc1ccco1)C[C@H]1OC[C@@H]2CCN(Cc3cccs3)C[C@@H]21.O=C(O)C(F)(F)F.O=C(O)C(F)(F)F | -12.79
CCc1nnc(N2CCN(c3ccccc3)C(=O)C2)o1 | 1.843
Cc1ccc(C)c(CN2C[C@H]3CC[C@@H]2CN(C(=O)c2cccnc2)C3)c1 | 3.177
Cc1ccc(CN2CCC3(CCCN(Cc4ccc(F)c(F)c4)C3)C2)o1 (centres undefined) | -5.305
CCc1cnc(C)nc1NCCC(=O)N1CCC(C)CC1 | -0.3722
COC(=O)Nc1cccc(C(=O)N(C)Cc2cccc(O)c2)c1 | 89.16
O=C(c1cccs1)N1CCc2nnc(COc3cncnc3)n2CC1 | 6.421
Cc1ccc(-c2nnc(C3CCCN3S(=O)(=O)c3cnn(C)c3C)o2)s1 (centres undefined) | 112
Cc1cccc(-n2cc(C(=O)N3CCCC(n4ccnc4)C3)nn2)c1 (centres undefined) | 7.382
CCc1nc2n(n1)CC(Nc1nc(C)cc(N(C)C)n1)CC2 (centres undefined) | 2.422
CC(C)S(=O)(=O)N1CCCC(c2cccc(C(=O)O)c2)C1 (centres undefined) | 13.9
COCCCC(=O)N(C)c1ccc(F)c(Cl)c1 | -0.2217
CC(C)COC1CCN(C(=O)c2cc3ccccc3c(=O)[nH]2)CC1 | -14.3

Structure (SMILES) | Percent Effect [%]
Cc1ccnn1CCC(=O)N(Cc1ccsc1)CC(C)C | 6.512
N#Cc1ccsc1C(=O)N1CCCN(Cc2cscn2)CC1 | 105.7
NC(=O)Nc1cccc(CNC(=O)CCCOCc2ccccc2)c1 | -14.12
Cc1ccc(C(C)NC(=O)CNCCn2cccn2)cc1C (centres undefined) | 67.97
c1ccc(-c2nc(CCNCc3ccncc3)co2)cc1 | 91.06
Cc1nnc(N2C[C@@H](OCC3CCCC3)[C@H]3OCCC[C@H]32)s1.O=C(O)C(F)(F)F | -7.489
Cc1cnn(CC2CCCN2C(=O)Cc2c(C)noc2Cl)c1 (centres undefined) | 116
CN(CCOc1ccccc1F)S(=O)(=O)CC1CCOCC1 | 2.029
COc1cc(OC)cc(N2CCC(NCc3ccsc3)C2=O)c1 (centres undefined) | -5.145
CN(C)C1(CNc2nccc(-c3cnn(C)c3)n2)CCSC1 (centres undefined) | 0.386
Cc1nc(CNC(=O)NCC(F)(F)F)oc1C | 5.267
CS(=O)(=O)N1CCCCCC1C1CCN(c2ncccn2)CC1 (centres undefined) | -4.856
O=C(NCCN1CCCC1)c1cc2c(s1)CCN2c1ncccn1 | 97.7
CC(C(=O)NCc1ccnc(OC2CCCC2)c1)n1cncn1 (centres undefined) | 10.69
CC1CCN(C(=O)[C@@H]2CC[C@@H]3[C@@H](CCN3c3ncc(F)cn3)O2)CC1.O=C(O)C(F)(F)F | -5.679
N#CC1(NC(=O)COc2cc(Cl)cc(Cl)c2)CCSC1 (centres undefined) | -14.75
CCCc1ccc(C(=O)N2Cc3c(Cn4ccnc4)nn(C)c3C2)cc1.O=CO | -14.37
COc1ccc(CNC(=O)c2ccc(Cl)cc2F)cc1C(=O)O | 25.37
O=C(c1ccc[nH]1)N1CCCC1c1nc(-c2ccccc2)n[nH]1 (centres undefined) | 3.184
O=C(CCc1cc2n(n1)CCCN(C(=O)c1ccncc1)C2)NC1CC1 | 139.8
Cc1cc(CN(C)Cc2ncc(-c3cccs3)o2)no1 | -12.35
O=C(NCc1ccco1)C1CCCN1Cc1nc(-c2ccco2)no1 (centres undefined) | -1.216
c1ccc(Cc2noc(-c3ccc(NCC4CCCCO4)nc3)n2)cc1 (centres undefined) | 127.1
COc1cc(C(=O)NS(=O)(=O)c2cccc(C#N)c2)cc(OC)c1C | 111.6
CC(C)NC(=O)c1cc2c(nc1N(C)C)CCN(S(=O)(=O)C1CC1)CC2 | -5.433

Structure (SMILES) | Percent Effect [%]
O=S(=O)(NCC1CCOC1)N1CCc2ccccc2C1 (centres undefined) | 0.4119
N#Cc1cccc(-c2ncnn2CC2(O)CCCCC2)c1 | 2.299
Cc1ccc(NC2CCN(C(=O)c3cccc4ncccc34)CC2)nn1 | 0.6647
CSCCc1nc(-c2ccc3c(c2)OCO3)n(C)n1 | -7.384
CCOCCn1nc(C)cc1C(=O)N1CCN(C(C)C)C(CC)C1 (centres undefined) | 12.32
CCC1CN(C)c2ccccc2CN1C(=O)c1c[nH]c(=O)cc1C (centres undefined) | 123.4
CN(C(=O)c1ccccc1NCC(=O)O)C(C1CC1)C1CC1 | 114.3
Cc1ccc(F)cc1NC(=O)NCC(C)N1CCOCC1 (centres undefined) | 9.148
CC(=O)N1CCN(Cc2ccc(F)cc2)CC2(CC(=O)N(C)C2)C1.O=C(O)C(F)(F)F (centres undefined) | 98.03
Cn1ncc2c(N3CCS(=O)(=O)CC3)nc(C3CCCC3)nc21 | -3.304
Cc1ccc(C(=O)N2C[C@@H]3CN(S(C)(=O)=O)CCO[C@@H]3C2)o1 | -11.28
Cn1ccnc1CN1CCc2c(COCC3CC3)nn(C)c2C1 | 104.2
CCS(=O)(=O)N1CCc2ccc(NC(=O)Nc3cccc(F)c3)cc21 | 144.6
COc1cccc(C(C(=O)O)N2CCCN(c3ccnc(C)c3)CC2)c1 (centres undefined) | 11.66
CN(C)C(=O)NCc1cc2n(n1)CCCN(C[C@H]1[C@@H]3CNC[C@@H]31)C2 | -16.67
Fc1ccc(OCCCN2CCCC(Cn3cncn3)C2)cc1 (centres undefined) | 107.3
CN(C)C(=O)C1CCC2(CCN(C(=O)Nc3cccc(F)c3)CC2)O1 (centres undefined) | 98.46
COCCN1CC(c2nc(CC3CCN(C)CC3)no2)CCC1=O (centres undefined) | -7.698
O=c1c2sccc2nc2n1CCN(Cc1cccs1)CC2 | 5.975
CC(C)Cc1ncc2c(n1)CN(C(=O)c1ccc(Cn3ccnc3)o1)C2 | -18.35
CCCN1CCC(NCc2ccncc2)CC1 | 12.05
COCc1cc(CN(C)C(C(=O)O)c2cc(C)c(OC)c(C)c2)n[nH]1 (centres undefined) | 0.7136
Cc1cc(S(=O)(=O)N2CCc3ccc(F)cc32)cc(C(=O)O)c1C | -1.898
O=C1CCCN1CCCN1CCCC(Cn2cncn2)C1 (centres undefined) | 2.08
CC(C)n1cc(C(=O)NCCN(C)C)c2n[nH]c(=O)c-2c1 | 115.3

Structure (SMILES) | Percent Effect [%]
CCCN1CCC(Nc2cc(-c3ccccc3)ccc2OC)CC1 | 9.804
COc1ccc(NCc2c[nH]nc2-c2cccnc2)cc1 | -7.559
Cc1cc(NC(=O)NCCc2cccnc2)n(C)n1 | -22.8
O=C(NCCNC(=O)c1scnc1Cl)c1ccccc1 | -1.754
CCn1[nH]c(C)c2c(C(F)(F)F)cc(=O)nc1-2 | -15.52
Cc1ccc(-n2ccc3nc(N4CCCC4)ncc3c2=O)cc1C | -4.635
O=C1NCCN1C1CCN(Cc2nc(-c3ccoc3)no2)CC1 | 0.168
CC(NC(=O)Nc1ccc(OC2CCCC2)cc1)c1nc[nH]n1 (centres undefined) | 4.793
Cc1nc(C(C)C)sc1C(=O)NS(=O)(=O)c1ccc(C#N)cc1 | -14.12
O=C(O)c1ccc(CC2CCN(Cc3ccc(-c4cc[nH]n4)o3)C2)cc1 (centres undefined) | 103.3
O=C1CCN(C(=O)NCCc2c[nH]c3ccc(Cl)cc23)CCN1 | 98.23
CC(C)NC(=O)C(C(C)C)n1cnc2cc(F)c(F)cc21 (centres undefined) | -2.583
CCCN1CCC(CC(=O)NCc2cc(O)ncn2)CC1 | -6.133
COc1nn(C)c2c1CCCN(S(=O)(=O)c1cccs1)C2 | 2.697
CCCc1noc(CCC(=O)Nc2cc(C(F)(F)F)c[nH]c2=O)n1 | -8.892
CC(Cn1cccn1)NC(=O)NCc1cccnc1 (centres undefined) | 125.3
O=c1cc(N2CCNCC2)cnn1CCCn1cccn1 | 6.31
COc1ccc(C[C@H]2CN(C3CCOCC3)CC[C@H]2OCC2CC2)cc1.O=C(O)C(F)(F)F | -41.15
CCNC(=O)[C@@H]1C[C@@H](N)CN1Cc1ccc(-c2ccccc2C#N)o1 | -0.5053
COc1c(CNC2CCCc3ccccc32)c(C(C)C)nn1C (centres undefined) | -2.774
COc1ccccc1CC1CCCN(C(=O)c2n[nH]c3c2CCC3)C1 (centres undefined) | -10.41
CN1CCOC(CNCc2cccc(OCC(F)(F)F)c2)C1 (centres undefined) | -1.081
COCCc1noc(CNC(=O)C2CC(=O)N(C(C)(C)C)C2)n1 (centres undefined) | -10.49
COCC1CCCCN1Cc1nc(-c2ccoc2)oc1C (centres undefined) | 2.327
